{"source": "PubChem BioAssay (Tox21)", "note": "Where “and” joins values, the source holds several entries; their conditions need not be identical. Equal entries are not always repeated. Results filed as inconclusive are left out. Some compounds were tested as several samples or in several runs, with calls that do not always agree. Calls of active or inactive are those of the source. The call rests on the fitted dose curve; in most records, active means well fitted inhibition curve with a large enough effect in the repeat runs; inconclusive means weak or mixed curves; inactive means no such curve, though single readings can be large or run the other way. On the % scale 0 is the no-effect control and ±100 the full control effect; potency means the concentration at half of the fitted maximal effect.", "data": [{"target": "Cytochrome P450 2C19 (Homo sapiens) (UniProt P33261)", "sequence (P33261 whole entry, looked up)": "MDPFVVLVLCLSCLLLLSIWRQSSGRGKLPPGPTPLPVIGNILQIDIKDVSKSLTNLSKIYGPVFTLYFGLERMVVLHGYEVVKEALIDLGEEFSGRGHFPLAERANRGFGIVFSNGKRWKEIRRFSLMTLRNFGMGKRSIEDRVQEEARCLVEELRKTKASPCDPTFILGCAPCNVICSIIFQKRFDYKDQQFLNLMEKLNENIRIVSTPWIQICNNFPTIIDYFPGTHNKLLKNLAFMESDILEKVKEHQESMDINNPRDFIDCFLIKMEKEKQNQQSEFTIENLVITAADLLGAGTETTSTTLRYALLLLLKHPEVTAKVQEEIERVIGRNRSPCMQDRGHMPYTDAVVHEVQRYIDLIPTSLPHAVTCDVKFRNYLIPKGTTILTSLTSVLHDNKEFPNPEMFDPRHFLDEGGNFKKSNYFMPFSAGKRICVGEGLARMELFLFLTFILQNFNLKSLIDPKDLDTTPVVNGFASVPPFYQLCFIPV", "assay": "Cytochrome P450 Family 2 Subfamily C Member 19 (CYP2C19) small molecule antagonists: luciferase reporter qHTS assay (AID 1671197); further: nearly all actives have a fitted effect of over 65% in size", "conditions": "P450-Glo CYP2C19 enzyme, luciferin luminescence, 1 h; series mostly up to 115 µM; activity change, negative = inhibition: at the top concentration", "excerpt": "National Center for Advancing Translational Sciences [NCATS]\nU.S. Environmental Protection Agency [EPA]\nNational Institutes of Environmental Health Sciences [NIEHS]\nNational Toxicology Program [NTP]\nU.S. Food and Drug Administration [FDA]\nCytochrome P450 (CYP) enzymes are membrane-bound hemeproteins that play a key role in metabolism of drugs and xenobiotics. Evaluation of the effect of chemicals on CYP isozymes is useful to minimize the adverse drug reactions and toxicities in drug development process. Tox21 chemicals were tested for their effect on CYP enzyme activities by using P450-Glo (TM) screening systems (Promega Corporation, Madison, WI). These systems provide a luminescent method containing proluciferin substrates and are converted to luciferin products by CYP isozymes. The luciferin products formed are detected with a luciferin detection reagent, and the amount of light produced is proportional to CYP activity. P450-Glo (TM) CYP2C19 screening system (Catalog. No. V9880) was used to detect the compounds that interfere in CYP2C19 activity. The positive control compound used for CYP2C19 assay is ketoconazole (Sigma-Aldrich, St. Louis, MO).\nTox21 Assay Protocol Summary:\nTwo ul of enzyme-substrate mix was dispensed into medium binding white/solid 1536-well plates (Greiner Bio-One North America Inc., Monroe, NC) using a BioRaptr Flying Reagent Dispenser (FRD, Beckman Coulter, Brea, CA). Compounds dissolved in DMSO and positive control (ketoconazole) were transferred to the assay plates at 23 nl using a Pintool station (Wako, San Diego, CA). The assay plates were incubated at room temperature for 10 min. Then 2 ul of NADPH regeneration solution was added to each well of the assay plates using an FRD and incubated at 37C for 1 h. The reaction was stopped by adding 4 ul of detection reagent using an FRD and after 20 min incubation at room temperature the luminescence signal was measured using a ViewLux plate reader (Perkin Elmer, Shelton, CT). Data were expressed as relative luminescence units.", "values": [{"smiles": "Nc1cc(-c2ccncc2)c[nH]c1=O", "Potency": "8.94 µM (active) and 3.89 µM (active)"}, {"smiles": "CCOC(=O)C1OC1c1ccccc1", "note": "(stereo not given)", "Potency": "36.3 µM (active)"}, {"smiles": "CCCCCCCCCC(=O)O", "activity change, negative = inhibition": "-4.41% (inactive)"}, {"smiles": "c1ccc2ccccc2c1", "Potency": "inactive"}, {"smiles": "C[C@@H]1O[C@@H](OC[C@H]2O[C@@H](Oc3c(-c4ccc(O)c(O)c4)oc4cc(O)cc(O)c4c3=O)[C@H](O)[C@@H](O)[C@@H]2O)[C@H](O)[C@H](O)[C@H]1O", "Potency": "inactive"}, {"smiles": "COC(=O)Nc1nc2ccc(Sc3ccccc3)cc2[nH]1", "Potency": "25.2 µM (active) and inactive"}, {"smiles": "OCCOCCOCCOCCO", "Potency": "40.8 µM (active) and inactive"}, {"smiles": "C=C1C2CCC(C2)C1(C)C", "note": "(stereo not given)", "Potency": "inactive"}, {"smiles": "COCC(C)O", "note": "(stereo not given)", "Potency": "inactive"}, {"smiles": "CC1COc2ccccc2N1C(=O)C(Cl)Cl", "note": "(stereo not given)", "Potency": "7.09 µM (active) and 6.32 µM (active)"}, {"smiles": "O=S(=O)(O)c1cc(S(=O)(=O)O)c2c(N=Nc3ccccc3)c(O)ccc2c1", "Potency": "71.3 µM (active) and inactive"}, {"smiles": "CCCCCCOC(C)=O", "Potency": "inactive"}, {"smiles": "Cc1ccc(N)c(S(=O)(=O)O)c1", "Potency": "71.9 µM (active) and inactive"}, {"smiles": "CCC(C)C=O", "note": "(stereo not given)", "Potency": "39.9 µM (active) and inactive"}, {"smiles": "CCCCNC(N)=O", "Potency": "inactive"}, {"smiles": "CCc1ccc(O)cc1", "Potency": "71.3 µM (active) and inactive"}, {"smiles": "C=C(C)C(=O)OCCCCCC", "activity change, negative = inhibition": "-4.54% (inactive)"}, {"smiles": "Cc1cc(O)c2c(c1)C(=O)c1cc(O)cc(O)c1C2=O", "Potency": "inactive and 35.6 µM (active)"}, {"smiles": "C=C(C)C(=O)OCCC[Si](OC)(OC)OC", "Potency": "22.2 µM (active)"}, {"smiles": "C=C(C#N)C(=O)OCC", "Potency": "inactive and 56.4 µM (active)"}, {"smiles": "CN(C)c1ccc(C(=N)c2ccc(N(C)C)cc2)cc1", "Potency": "5.57 µM (active) and 15.3 µM (active)"}, {"smiles": "OC[C@@H](O)[C@H](O)[C@H](O)[C@@H](O)CO", "Potency": "inactive"}, {"smiles": "CC(C)Cc1ccccc1", "Potency": "inactive"}, {"smiles": "COC(=O)c1ccc(C(=O)OC)cc1", "Potency": "18.1 µM (active) and inactive"}, {"smiles": "Oc1c(Cl)cc(Cl)c(Cl)c1Cl", "activity change, negative = inhibition": "3.31% (inactive)"}, {"smiles": "O=C1O[C@H](CO)[C@@H](O)[C@H](O)[C@H]1O", "Potency": "inactive"}, {"smiles": "CCOC(=O)/C=C\\C(=O)OCC", "Potency": "72.3 µM (active) and inactive"}, {"smiles": "CCCCC/C=C\\C/C=C\\CCCCCCCC(=O)OC", "Potency": "55.8 µM (active) and 11.2 µM (active)"}, {"smiles": "NCc1cccc(CN)c1", "Potency": "36.6 µM (active) and 31.7 µM (active)"}, {"smiles": "O=C1CCCCC1", "Potency": "74.6 µM (active) and inactive"}, {"smiles": "Nc1c(S(=O)(=O)O)cc(Br)c2c1C(=O)c1ccccc1C2=O", "activity change, negative = inhibition": "-24.9% [at 52.9 µM] (inactive)"}, {"smiles": "NC(=O)/N=N/C(N)=O", "Potency": "3.18 µM (active) and 5.64 µM (active)"}, {"smiles": "CCCCCCCCCCCCN", "Potency": "4.02 µM (active) and 633 nM (active) and 2.56 µM (active)"}, {"smiles": "CC[Si](OC(C)=O)(OC(C)=O)OC(C)=O", "Potency": "50.2 µM (active) and inactive"}, {"smiles": "C=C(C)C(=O)OCCCCCCCCCCCC", "Potency": "inactive"}, {"smiles": "CCCCCCCCCCC=CC1CC(=O)OC1=O", "note": "(stereo not given)", "Potency": "45 µM (active) and inactive"}, {"smiles": "CC1=CC[C@H]2C[C@@H]1C2(C)C", "Potency": "inactive"}, {"smiles": "OCC1CCCO1", "note": "(stereo not given)", "Potency": "40.7 µM (active) and inactive"}, {"smiles": "CC#C[C@]1(O)CC[C@H]2[C@@H]3CCC4=CC(=O)CCC4=C3[C@@H](c3ccc(N(C)C)cc3)C[C@@]21C", "Potency": "20 µM (active)"}, {"smiles": "CC(=O)Nc1ccc(C(=O)O)cc1", "Potency": "inactive"}]}]}
